The full list was thinned out, with hits kept by preference.
LASV entry inh = blocks Lassa virus binding to or entry into cells | Lassa virus pseudotype entry inhibition, cell reporter | AID 540256 | Potency, µM (highest dose often 37.9 µM), hits mostly inhibitors | actives 1.2% (n = 300,000); calls by dose curve; tested in HEK293 cells; note: nearly all actives have a fitted effect of over 50% in size
CHX counter = counter-screen hit for Shiga toxin inhibitors, cycloheximide; max response, %; actives 12% (n = 300,000); cell reporter, cycloheximide protein synthesis inhibition counterscreen; AID 2314; in the data active = max response mostly above about 13%, no sharp cut-off; inactive = mostly below about 14%; note: read at 38.3 µM for the half of the compounds with a filed dose
Shiga inhibitor = inhibitors of Shiga toxin in Vero cells | Vero cells, Shiga toxin protein synthesis inhibition reporter | inhibition, % at 38.7 µM | actives 9.2% (n = 290,000) | AID 2315; in the data active = inhibition mostly above about 28%, no sharp cut-off; inactive = mostly below about 43%
MARV entry inh = inhibitors of Marburg virus binding or cell entry; actives 1.8% (n = 300,000); AID 540276; Potency, µM (series often up to 37.8 µM), hits mostly inhibitors; Marburg virus pseudotyped entry inhibition, cell reporter; calls by dose curve; tested in HEK293 cells
AMA1-RON2 inh = AMA1-RON2 (P. falciparum) interaction inhibition; AlphaScreen AMA1-biotinylated RON2 peptide binding; Potency, µM (doses to about 58.2 µM), hits mostly inhibitors; actives 0.2% (n = 360,000); AID 720542; active = well fitted inhibition curve with a large enough effect; inconclusive = small, poorly fitted or top-dose-only effect; inactive = no such curve, though single readings can be large or run the other way; note: nearly all actives have a fitted effect of over 45% in size
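AMA1 (3D7) with his tag at 25 nM final met compounds first, then biotinylated RON2 peptide at 25 nM; detection used donor plus acceptor beads, 10 µg/mL apiece, read by AlphaScreen after 30 min at room temperature.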
Large screens that a line does not name were inactive.

Cc1cc(C(=O)CSc2nnnn2-c2ccccc2)c(C)n1-c1ccc2c(c1)OCO2	LASV entry inh 6.5µM, CHX counter 29, Shiga inhibitor 50, MARV entry inh inconclusive
COC(=O)C1CC2(C(=O)OC)CC(C(=O)OC)(CC(C(=O)OC)C2=O)C1=O (stereo not given)	none (no result: CHX counter, Shiga inhibitor)
CCOc1cccc2c1OC(c1cc(OC)c(OC)c(OC)c1)N1N=C(c3ccc(C)o3)CC21 (stereo not given)	CHX counter 39, MARV entry inh inconclusive
CC(C)c1ccc(NC(=O)NCc2cccnc2)cc1	CHX counter 12
COc1cc(OC)cc(-c2nc3cc(C)ccc3o2)c1	LASV entry inh inconclusive, CHX counter 57.8, Shiga inhibitor 103.6, MARV entry inh inconclusive
COc1cc(Nc2nc3c(S(=O)(=O)c4ccc(C)c(C)c4)nnn3c3ccsc23)cc(OC)c1	none (no result: CHX counter, Shiga inhibitor, MARV entry inh, AMA1-RON2 inh)
Cc1ccc(C)c(NC(=O)CCC(=O)N/N=C/c2ccc[nH]2)c1	LASV entry inh 18µM, MARV entry inh inconclusive
CO/N=C/c1ccc(N2CCOCC2)c([N+](=O)[O-])c1	LASV entry inh inconclusive
Nc1nc2ccccc2n1C(=O)CCc1ccccc1	CHX counter 46, Shiga inhibitor 95, MARV entry inh inconclusive
COc1ccc(OCCSc2nnnn2C2CCCCC2)cc1	MARV entry inh inconclusive
COCCCNC(=O)c1ccc(Cn2c(=O)c3ccccc3n(CC(=O)Nc3c(C)cccc3C)c2=O)cc1	none (no result: CHX counter, Shiga inhibitor, AMA1-RON2 inh)
Cc1ccc(NC(=O)c2ccc(OCC3CCCO3)cc2)cc1 (stereo not given)	LASV entry inh inconclusive, CHX counter 57, Shiga inhibitor 104, MARV entry inh inconclusive
COc1ccc(CCNC(=O)c2cc(COc3c(F)cccc3F)on2)c(OC)c1	CHX counter 37, Shiga inhibitor 70
COc1ccc(/C=N/Nc2ncccc2[N+](=O)[O-])c(OC)c1	Shiga inhibitor 51 (no result: LASV entry inh, MARV entry inh)
CNS(=O)(=O)c1cccc(C(=O)Nc2cccnc2)c1	none
O=C(CN(CCO)Cc1ccccc1)N1CCN(S(=O)(=O)c2ccccc2)CC1	none (no result: LASV entry inh, CHX counter, Shiga inhibitor, MARV entry inh)
NNC(=O)CSc1cccc2cccnc12	LASV entry inh inconclusive
COc1ccc(C(=O)Nc2ccc(Cl)c(S(=O)(=O)N3CCOCC3)c2)cc1	LASV entry inh inconclusive, MARV entry inh inconclusive (no result: CHX counter, Shiga inhibitor)
O=C(Nc1ccccc1F)C(=O)c1cn(CC(=O)N2CCCCC2)c2ccccc12	CHX counter 33, Shiga inhibitor 54
Cc1cccc(NC(=O)CN2CCSc3ccccc32)c1	CHX counter 34, Shiga inhibitor 49 (no result: LASV entry inh, MARV entry inh)
COc1ccc(N2CCN(CCCNC(=O)CN3C(=O)COc4ccccc43)CC2)cc1	none (no result: LASV entry inh, MARV entry inh)
COc1ccccc1NC(=O)c1[nH]c(C)c(C(C)=O)c1C	MARV entry inh inconclusive
Oc1cc(-n2cccn2)c(O)cc1-n1cccn1	CHX counter 37, Shiga inhibitor 70 (no result: LASV entry inh, MARV entry inh)
CS(=O)(=O)c1ccc(S(=O)CC(=O)OCc2ccccc2)c([N+](=O)[O-])c1 (stereo not given)	LASV entry inh inconclusive, CHX counter 11, MARV entry inh inconclusive
Cc1ccc(C=C2C(=O)c3ccccc3C2=O)o1	CHX counter 37
CCOC(=O)C1=C(C)NC(=O)NC1c1ccc(-c2ccc(Cl)cc2)o1 (stereo not given)	MARV entry inh inconclusive
CCOc1ccc(-c2nc3c(c(CC)nn3-c3ccccc3)c3cc(OC)c(OC)cc23)cc1	none (no result: CHX counter, Shiga inhibitor, MARV entry inh, AMA1-RON2 inh)
O=C(CCC(=O)N1CCOc2ccccc21)NC1CCCCCC1	CHX counter 6.6 (no result: LASV entry inh, MARV entry inh)
CCN(CC)c1ccc2cc(C(=O)Nc3ccccn3)c(=O)oc2c1	LASV entry inh inconclusive, CHX counter 79, Shiga inhibitor 63
COc1ccc(NS(=O)(=O)c2ccc(NS(=O)(=O)c3ccc4c(c3)OCCO4)cc2)cc1	none (no result: CHX counter, Shiga inhibitor, AMA1-RON2 inh)
CCOC(=O)C1=C(C)NC(=S)NC1c1ccc(-c2ccc(Cl)cc2)o1 (stereo not given)	MARV entry inh 13µM
COc1ccc(N(CCC#N)S(=O)(=O)c2cccc3nsnc23)cc1	none
NC(=O)c1cc(C(=O)Cc2ccc(Cl)cc2)c[nH]1	CHX counter 22.6, Shiga inhibitor 40.4
O=C(Nc1cccc2ccccc12)c1ccco1	none (no result: LASV entry inh, CHX counter, Shiga inhibitor, MARV entry inh)
COCCN(CC(=O)Nc1ccccc1C(F)(F)F)C(=O)/C=C/c1ccc2ccccc2n1	none (no result: LASV entry inh, CHX counter, Shiga inhibitor, MARV entry inh)
Cc1cccc(NC(=O)c2ccc(-c3ccccc3[N+](=O)[O-])o2)c1	CHX counter 31, Shiga inhibitor 61 (no result: LASV entry inh)
CN(C)c1ccnc2sc3c(=O)n(-c4ccccc4)cnc3c12	LASV entry inh inconclusive, CHX counter 12, MARV entry inh inconclusive
CCC1CN(C(=O)Nc2ccccc2F)c2cc(C)ccc2O1 (stereo not given)	none (no result: CHX counter, Shiga inhibitor, MARV entry inh, AMA1-RON2 inh)
O=C(Nc1c[nH]c(=O)[nH]c1=O)c1cccc([N+](=O)[O-])c1	none (no result: LASV entry inh, MARV entry inh)
O=C(NCCc1cn2ccsc2n1)C1CCCCC1	none (no result: LASV entry inh, MARV entry inh)

Assay outcomes as filed in PubChem.
